# Assays:
# Experiment in all cases: DAPPL (digital affinity profiling via proximity ligation, sequencing); 10 mM Tris-HCl pH 7.5, 50 mM NaCl, 1 mM DTT, 4% glycerol, room temperature, 30 min; GST-TFs on glutathione beads, 16-mer random dsDNA library, 0.1% formaldehyde crosslink after washing; high values mean tight binding
# [1] = biological target: T1, FEV (Homo sapiens, UniProt Q99581 1-238); conditions: protein: recombinant; tags: N-terminal GST; dsDNA, one strand shown
# T1 sequence: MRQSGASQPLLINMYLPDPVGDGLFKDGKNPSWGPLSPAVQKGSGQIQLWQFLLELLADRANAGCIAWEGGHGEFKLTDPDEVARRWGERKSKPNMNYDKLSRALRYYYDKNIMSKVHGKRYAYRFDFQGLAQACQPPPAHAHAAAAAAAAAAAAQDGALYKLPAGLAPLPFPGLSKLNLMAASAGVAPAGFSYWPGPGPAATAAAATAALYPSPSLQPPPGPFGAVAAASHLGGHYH
# Summary of the method: (§1)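 In yeast, human transcription factors were expressed with a GST fusion, then pulled down on glutathione beads and given DNA barcodes. Pooled with a tag-only sample, they were exposed to 200 nmole of a 16-mer random double-stranded DNA library (Tris/NaCl/DTT/glycerol buffer, room temperature, 30 min), washed, crosslinked with 0.1% formaldehyde, proximity-ligated using BsaI/T4 ligase for 1 h at 37 °C, PCR-amplified and read on an Illumina NextSeq500. Each hexamer's frequency of reads for a factor, divided by the matching frequency for the tag-only sample, gives the binding signal.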
# [2] = biological target: ETV5 (Homo sapiens, UniProt P41161 1-510); conditions: protein: recombinant; tags: N-terminal GST; dsDNA, one strand shown
# Summary of the method: as §1
# [3] = biological target: HSF1 (Homo sapiens, UniProt Q00613 1-529); conditions: protein: recombinant; tags: N-terminal GST; chain copies: 3; dsDNA, one strand shown
# Summary of the method: as §1
# [4] = biological target: T2, SPIC (Homo sapiens, UniProt Q8N5J4 1-248); conditions: protein: recombinant; tags: N-terminal GST; dsDNA, one strand shown
# T2 sequence: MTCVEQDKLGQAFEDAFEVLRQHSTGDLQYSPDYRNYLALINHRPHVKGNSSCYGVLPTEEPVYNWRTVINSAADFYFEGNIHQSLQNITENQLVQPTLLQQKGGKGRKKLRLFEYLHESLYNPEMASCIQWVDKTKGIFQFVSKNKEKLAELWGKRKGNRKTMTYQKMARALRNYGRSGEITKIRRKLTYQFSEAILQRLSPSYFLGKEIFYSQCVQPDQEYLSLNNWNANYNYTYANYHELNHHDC
# Summary of the method: as §1
# [5] = biological target: ELF4 (Homo sapiens, UniProt Q99607 1-663); conditions: protein: recombinant; tags: N-terminal GST; dsDNA, one strand shown
# Summary of the method: as §1
# [6] = biological target: T3, ELK4 (Homo sapiens, UniProt P28324-2 1-405); conditions: protein: recombinant; tags: N-terminal GST; dsDNA, one strand shown
# T3 sequence: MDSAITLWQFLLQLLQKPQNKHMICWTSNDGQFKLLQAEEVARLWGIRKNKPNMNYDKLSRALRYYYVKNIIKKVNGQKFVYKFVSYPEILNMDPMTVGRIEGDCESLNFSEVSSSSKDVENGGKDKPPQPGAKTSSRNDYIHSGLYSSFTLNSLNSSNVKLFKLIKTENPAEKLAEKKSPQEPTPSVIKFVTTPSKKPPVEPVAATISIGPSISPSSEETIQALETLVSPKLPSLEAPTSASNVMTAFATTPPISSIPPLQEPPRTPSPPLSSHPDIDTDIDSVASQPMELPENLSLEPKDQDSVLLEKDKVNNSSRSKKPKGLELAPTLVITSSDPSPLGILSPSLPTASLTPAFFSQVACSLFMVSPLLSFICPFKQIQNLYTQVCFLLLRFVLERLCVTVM
# Summary of the method: as §1
# [7] = biological target: T4, ETV2 (Homo sapiens, UniProt O00321 1-342); conditions: protein: recombinant; tags: N-terminal GST; dsDNA, one strand shown
# T4 sequence: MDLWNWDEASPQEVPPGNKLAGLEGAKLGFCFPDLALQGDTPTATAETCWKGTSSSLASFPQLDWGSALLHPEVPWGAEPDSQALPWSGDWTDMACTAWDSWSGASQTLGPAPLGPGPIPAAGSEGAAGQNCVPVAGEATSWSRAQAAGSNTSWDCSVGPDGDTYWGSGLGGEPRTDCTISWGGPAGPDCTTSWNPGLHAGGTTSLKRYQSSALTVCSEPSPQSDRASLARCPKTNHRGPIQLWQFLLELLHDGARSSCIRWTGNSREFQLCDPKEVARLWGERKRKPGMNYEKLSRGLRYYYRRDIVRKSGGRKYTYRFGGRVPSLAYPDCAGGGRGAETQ
# Summary of the method: as §1
# [8] = biological target: T5, ELF3 (Homo sapiens, UniProt P78545 1-371); conditions: protein: recombinant; tags: N-terminal GST; dsDNA, one strand shown
# T5 sequence: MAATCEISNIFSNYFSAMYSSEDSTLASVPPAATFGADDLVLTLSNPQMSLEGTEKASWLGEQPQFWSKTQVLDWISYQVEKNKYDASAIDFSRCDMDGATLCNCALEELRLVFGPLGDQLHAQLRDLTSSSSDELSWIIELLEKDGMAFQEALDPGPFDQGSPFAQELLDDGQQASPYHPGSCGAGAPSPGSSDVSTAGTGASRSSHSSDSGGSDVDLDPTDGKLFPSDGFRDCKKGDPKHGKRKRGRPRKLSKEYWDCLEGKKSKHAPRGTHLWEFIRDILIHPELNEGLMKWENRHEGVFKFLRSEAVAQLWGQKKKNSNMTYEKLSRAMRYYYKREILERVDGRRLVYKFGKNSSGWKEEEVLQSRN
# Summary of the method: as §1
# [9] = biological target: CRX (Homo sapiens, UniProt O43186 1-299); conditions: protein: recombinant; tags: N-terminal GST; dsDNA, one strand shown
# Summary of the method: as §1
# [10] = biological target: ETV1 (Homo sapiens, UniProt P50549 1-477); conditions: protein: recombinant; tags: N-terminal GST; dsDNA, one strand shown
# Summary of the method: as §1
# [11] = biological target: T6, ERF (Homo sapiens, UniProt P50548 1-548); conditions: protein: recombinant; tags: N-terminal GST; dsDNA, one strand shown
# T6 sequence: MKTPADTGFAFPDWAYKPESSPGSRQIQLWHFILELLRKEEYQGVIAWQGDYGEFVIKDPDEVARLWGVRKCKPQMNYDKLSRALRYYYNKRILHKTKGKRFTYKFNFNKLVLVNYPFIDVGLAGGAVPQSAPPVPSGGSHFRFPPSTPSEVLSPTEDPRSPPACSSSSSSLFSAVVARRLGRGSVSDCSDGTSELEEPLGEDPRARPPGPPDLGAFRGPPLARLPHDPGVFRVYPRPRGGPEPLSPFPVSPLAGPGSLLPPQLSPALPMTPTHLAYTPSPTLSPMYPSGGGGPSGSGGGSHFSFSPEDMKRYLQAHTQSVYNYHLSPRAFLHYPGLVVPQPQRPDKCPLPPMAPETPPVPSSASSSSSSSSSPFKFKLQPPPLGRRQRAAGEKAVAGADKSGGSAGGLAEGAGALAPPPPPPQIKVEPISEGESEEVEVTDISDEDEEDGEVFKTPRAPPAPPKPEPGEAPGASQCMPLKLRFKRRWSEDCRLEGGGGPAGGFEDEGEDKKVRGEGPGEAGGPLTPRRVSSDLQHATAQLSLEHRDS
# Summary of the method: as §1
# [12] = biological target: T7, ETV3L (Homo sapiens, UniProt Q6ZN32 1-361); conditions: protein: recombinant; tags: N-terminal GST; dsDNA, one strand shown
# T7 sequence: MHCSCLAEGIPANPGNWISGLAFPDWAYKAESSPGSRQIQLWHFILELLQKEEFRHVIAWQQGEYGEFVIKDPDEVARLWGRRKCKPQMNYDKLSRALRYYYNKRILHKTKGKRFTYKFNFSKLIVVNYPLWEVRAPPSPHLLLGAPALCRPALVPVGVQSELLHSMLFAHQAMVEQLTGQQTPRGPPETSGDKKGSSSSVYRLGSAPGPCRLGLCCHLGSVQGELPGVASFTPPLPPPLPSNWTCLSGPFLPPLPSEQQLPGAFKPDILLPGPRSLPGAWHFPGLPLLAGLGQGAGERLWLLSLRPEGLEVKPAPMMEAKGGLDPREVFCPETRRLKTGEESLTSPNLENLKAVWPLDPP
# Summary of the method: as §1
# [13] = biological target: T8, ETS2 (Homo sapiens, UniProt P15036 1-469); conditions: protein: recombinant; tags: N-terminal GST; dsDNA, one strand shown
# T8 sequence: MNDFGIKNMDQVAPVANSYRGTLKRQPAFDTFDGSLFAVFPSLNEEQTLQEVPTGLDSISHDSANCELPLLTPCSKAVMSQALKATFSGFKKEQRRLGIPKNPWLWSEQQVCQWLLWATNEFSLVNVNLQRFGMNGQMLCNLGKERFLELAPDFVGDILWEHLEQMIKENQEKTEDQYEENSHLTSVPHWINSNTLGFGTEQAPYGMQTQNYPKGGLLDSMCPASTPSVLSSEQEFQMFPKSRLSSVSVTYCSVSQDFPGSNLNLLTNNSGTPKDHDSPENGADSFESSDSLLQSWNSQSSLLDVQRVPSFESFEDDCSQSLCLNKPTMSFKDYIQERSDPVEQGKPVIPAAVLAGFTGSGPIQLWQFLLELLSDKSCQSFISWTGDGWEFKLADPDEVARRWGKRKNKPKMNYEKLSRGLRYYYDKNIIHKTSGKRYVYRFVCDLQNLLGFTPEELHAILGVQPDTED
# Summary of the method: as §1
# [14] = biological target: T9, SPDEF (Homo sapiens, UniProt O95238 1-335); conditions: protein: recombinant; tags: N-terminal GST; dsDNA, one strand shown
# T9 sequence: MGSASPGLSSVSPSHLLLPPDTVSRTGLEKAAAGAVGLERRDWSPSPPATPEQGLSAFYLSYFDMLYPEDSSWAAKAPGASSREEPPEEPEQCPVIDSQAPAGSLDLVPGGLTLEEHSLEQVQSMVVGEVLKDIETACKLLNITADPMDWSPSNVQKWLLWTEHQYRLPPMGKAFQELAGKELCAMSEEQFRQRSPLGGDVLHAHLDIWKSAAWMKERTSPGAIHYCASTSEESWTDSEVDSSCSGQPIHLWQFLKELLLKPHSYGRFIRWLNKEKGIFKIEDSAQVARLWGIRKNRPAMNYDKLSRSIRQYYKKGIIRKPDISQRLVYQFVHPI
# Summary of the method: as §1
# [15] = biological target: T10, ETV7 (Homo sapiens, UniProt Q9Y603 1-341); conditions: protein: recombinant; tags: N-terminal GST; dsDNA, one strand shown
# T10 sequence: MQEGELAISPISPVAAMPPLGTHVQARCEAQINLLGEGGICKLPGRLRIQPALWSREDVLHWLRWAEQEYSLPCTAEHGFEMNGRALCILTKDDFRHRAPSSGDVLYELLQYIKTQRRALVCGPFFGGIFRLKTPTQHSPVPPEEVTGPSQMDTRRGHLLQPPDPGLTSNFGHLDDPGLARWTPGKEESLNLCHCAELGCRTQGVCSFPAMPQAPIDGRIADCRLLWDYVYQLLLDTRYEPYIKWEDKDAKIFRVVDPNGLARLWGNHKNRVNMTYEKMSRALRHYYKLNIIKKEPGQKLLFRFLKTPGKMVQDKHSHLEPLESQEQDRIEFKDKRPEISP
# Summary of the method: as §1
# [16] = biological target: T11, ELF5 (Homo sapiens, UniProt Q9UKW6-2 1-255); conditions: protein: recombinant; tags: N-terminal GST; dsDNA, one strand shown
# T11 sequence: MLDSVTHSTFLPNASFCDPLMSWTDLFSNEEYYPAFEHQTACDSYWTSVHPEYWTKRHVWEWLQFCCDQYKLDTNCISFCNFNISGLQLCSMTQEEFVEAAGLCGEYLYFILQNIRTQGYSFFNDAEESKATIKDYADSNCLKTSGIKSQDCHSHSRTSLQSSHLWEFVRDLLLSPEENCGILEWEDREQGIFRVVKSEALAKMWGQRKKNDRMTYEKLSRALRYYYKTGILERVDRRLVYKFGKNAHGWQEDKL
# Summary of the method: as §1
# [17] = biological target: T12, ETV3 (Homo sapiens, UniProt P41162-2 1-143); conditions: protein: recombinant; tags: N-terminal GST; dsDNA, one strand shown
# T12 sequence: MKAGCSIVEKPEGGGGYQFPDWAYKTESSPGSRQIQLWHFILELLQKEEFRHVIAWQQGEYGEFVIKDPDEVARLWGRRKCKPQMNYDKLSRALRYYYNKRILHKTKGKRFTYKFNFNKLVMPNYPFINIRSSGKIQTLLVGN
# Summary of the method: as §1
# [18] = biological target: ETV6 (Homo sapiens, UniProt P41212 1-452); conditions: protein: recombinant; tags: N-terminal GST; dsDNA, one strand shown
# Summary of the method: as §1
# HSF1, sequence (Q00613 whole entry): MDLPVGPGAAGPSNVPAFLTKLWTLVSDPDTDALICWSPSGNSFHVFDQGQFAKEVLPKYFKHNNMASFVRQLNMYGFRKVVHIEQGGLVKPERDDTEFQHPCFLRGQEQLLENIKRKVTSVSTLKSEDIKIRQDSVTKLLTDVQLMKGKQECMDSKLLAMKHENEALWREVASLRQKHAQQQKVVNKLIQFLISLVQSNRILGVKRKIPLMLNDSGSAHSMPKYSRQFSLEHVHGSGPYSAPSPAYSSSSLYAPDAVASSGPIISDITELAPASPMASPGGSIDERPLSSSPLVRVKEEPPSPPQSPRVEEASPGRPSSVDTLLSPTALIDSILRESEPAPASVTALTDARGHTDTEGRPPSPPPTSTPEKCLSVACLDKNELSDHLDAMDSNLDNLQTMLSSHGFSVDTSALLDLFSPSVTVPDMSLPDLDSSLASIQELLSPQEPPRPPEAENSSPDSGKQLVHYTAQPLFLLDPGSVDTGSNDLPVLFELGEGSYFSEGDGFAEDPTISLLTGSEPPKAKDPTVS
# CRX, sequence (O43186 whole entry): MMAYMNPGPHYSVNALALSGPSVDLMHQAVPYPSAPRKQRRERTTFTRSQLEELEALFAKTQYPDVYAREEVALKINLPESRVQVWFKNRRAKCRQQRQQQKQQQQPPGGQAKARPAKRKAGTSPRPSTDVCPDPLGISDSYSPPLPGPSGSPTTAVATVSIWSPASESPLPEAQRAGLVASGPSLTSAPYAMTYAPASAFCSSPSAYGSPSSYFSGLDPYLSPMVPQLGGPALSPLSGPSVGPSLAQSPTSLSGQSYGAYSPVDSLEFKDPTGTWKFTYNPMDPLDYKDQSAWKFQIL
# ELF4, sequence (Q99607 whole entry): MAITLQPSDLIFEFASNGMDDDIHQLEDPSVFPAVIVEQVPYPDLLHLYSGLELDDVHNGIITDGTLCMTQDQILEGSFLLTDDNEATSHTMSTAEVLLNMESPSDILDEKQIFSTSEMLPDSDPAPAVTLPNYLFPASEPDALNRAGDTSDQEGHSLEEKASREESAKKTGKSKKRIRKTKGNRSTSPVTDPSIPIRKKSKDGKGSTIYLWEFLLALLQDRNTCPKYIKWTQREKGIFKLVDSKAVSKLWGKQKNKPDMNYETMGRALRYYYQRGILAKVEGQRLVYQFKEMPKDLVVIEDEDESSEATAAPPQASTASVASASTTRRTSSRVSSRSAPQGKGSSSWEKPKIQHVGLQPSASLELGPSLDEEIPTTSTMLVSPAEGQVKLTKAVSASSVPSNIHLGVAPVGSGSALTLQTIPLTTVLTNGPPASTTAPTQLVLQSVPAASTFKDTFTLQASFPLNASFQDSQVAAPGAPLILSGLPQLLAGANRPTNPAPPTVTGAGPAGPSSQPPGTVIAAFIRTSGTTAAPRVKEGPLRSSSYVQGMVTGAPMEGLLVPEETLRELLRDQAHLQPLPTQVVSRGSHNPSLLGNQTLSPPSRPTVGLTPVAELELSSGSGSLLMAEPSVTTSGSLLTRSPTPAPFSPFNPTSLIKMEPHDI
# ETV6, sequence (P41212 whole entry): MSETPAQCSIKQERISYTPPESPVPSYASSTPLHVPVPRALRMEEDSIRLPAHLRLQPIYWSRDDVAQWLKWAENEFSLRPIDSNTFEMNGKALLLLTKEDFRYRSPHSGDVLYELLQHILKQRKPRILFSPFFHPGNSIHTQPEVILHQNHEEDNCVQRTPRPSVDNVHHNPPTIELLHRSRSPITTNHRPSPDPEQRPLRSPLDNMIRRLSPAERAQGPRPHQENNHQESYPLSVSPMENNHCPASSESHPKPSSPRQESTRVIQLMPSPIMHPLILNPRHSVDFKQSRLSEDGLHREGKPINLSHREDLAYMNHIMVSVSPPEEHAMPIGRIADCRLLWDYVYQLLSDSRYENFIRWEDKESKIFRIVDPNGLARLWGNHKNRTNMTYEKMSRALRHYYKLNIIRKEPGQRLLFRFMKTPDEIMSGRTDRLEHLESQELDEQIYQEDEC
# ETV5, sequence (P41161 whole entry): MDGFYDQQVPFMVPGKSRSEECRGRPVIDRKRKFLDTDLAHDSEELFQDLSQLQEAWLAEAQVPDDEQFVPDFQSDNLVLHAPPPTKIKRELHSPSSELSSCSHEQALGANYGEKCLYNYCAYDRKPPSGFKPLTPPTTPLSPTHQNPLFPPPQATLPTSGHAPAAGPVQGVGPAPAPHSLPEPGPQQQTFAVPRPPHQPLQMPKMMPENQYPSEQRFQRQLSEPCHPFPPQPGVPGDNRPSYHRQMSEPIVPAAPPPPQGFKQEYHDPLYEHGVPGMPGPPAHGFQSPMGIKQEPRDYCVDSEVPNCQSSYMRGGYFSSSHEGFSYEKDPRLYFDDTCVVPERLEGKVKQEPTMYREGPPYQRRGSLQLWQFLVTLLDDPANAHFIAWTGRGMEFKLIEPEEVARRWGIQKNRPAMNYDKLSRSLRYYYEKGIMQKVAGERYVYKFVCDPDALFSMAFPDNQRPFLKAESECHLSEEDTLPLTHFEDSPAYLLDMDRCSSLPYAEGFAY
# ETV1, sequence (P50549 whole entry): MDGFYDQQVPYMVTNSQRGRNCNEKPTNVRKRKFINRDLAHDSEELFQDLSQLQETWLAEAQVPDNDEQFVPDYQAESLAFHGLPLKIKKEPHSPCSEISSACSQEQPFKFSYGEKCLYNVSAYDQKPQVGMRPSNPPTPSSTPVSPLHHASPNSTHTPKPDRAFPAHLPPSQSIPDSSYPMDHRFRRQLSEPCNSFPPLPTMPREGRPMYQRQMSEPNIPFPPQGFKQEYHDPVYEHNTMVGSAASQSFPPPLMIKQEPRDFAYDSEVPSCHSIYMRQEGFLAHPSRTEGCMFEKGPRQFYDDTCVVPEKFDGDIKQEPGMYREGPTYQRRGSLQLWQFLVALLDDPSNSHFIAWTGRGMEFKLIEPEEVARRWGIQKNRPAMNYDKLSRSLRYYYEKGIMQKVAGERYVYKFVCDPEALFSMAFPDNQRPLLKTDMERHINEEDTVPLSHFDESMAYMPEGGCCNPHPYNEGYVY
sequence,measurement,setting,value
TCAAAA,binding signal,[1],"1.13 fold enrichment (6-mer frequency, TF over GST control)"
same,binding signal,[2],"1.17 fold enrichment (6-mer frequency, TF over GST control)"
same,binding signal,[3],"1.19 fold enrichment (6-mer frequency, TF over GST control)"
same,binding signal,[4],"1.24 fold enrichment (6-mer frequency, TF over GST control)"
same,binding signal,[5],"1.22 fold enrichment (6-mer frequency, TF over GST control)"
same,binding signal,[6],"1.25 fold enrichment (6-mer frequency, TF over GST control)"
same,binding signal,[7],"1.23 fold enrichment (6-mer frequency, TF over GST control)"
same,binding signal,[8],"1.39 fold enrichment (6-mer frequency, TF over GST control)"
same,binding signal,[9],"1.28 fold enrichment (6-mer frequency, TF over GST control)"
same,binding signal,[10],"1.23 fold enrichment (6-mer frequency, TF over GST control)"
same,binding signal,[11],"1.12 fold enrichment (6-mer frequency, TF over GST control)"
same,binding signal,[12],"1.18 fold enrichment (6-mer frequency, TF over GST control)"
same,binding signal,[13],"1.15 fold enrichment (6-mer frequency, TF over GST control)"
same,binding signal,[14],"1.06 fold enrichment (6-mer frequency, TF over GST control)"
same,binding signal,[15],"1.22 fold enrichment (6-mer frequency, TF over GST control)"
same,binding signal,[16],"1.11 fold enrichment (6-mer frequency, TF over GST control)"
same,binding signal,[17],"1.15 fold enrichment (6-mer frequency, TF over GST control)"
same,binding signal,[18],"1.24 fold enrichment (6-mer frequency, TF over GST control)"
